The source of these data is PubChem BioAssay (NCATS).

Structures are written as SMILES. Several values for one entry are separate records, joined by “and”; a condition that tells them apart may be missing. Identical values can stand only once. Records with an inconclusive call do not appear. Entries that show only a call come without a potency. Activity calls are given as the source filed them. The call rests on the fitted dose curve; in most records, active means well fitted cell-killing curve with a large enough effect; inconclusive means small, poorly fitted or top-dose-only effect; inactive means no such curve, though single readings can be large or run the other way.
Potency means the concentration at half of the fitted maximal effect.

The assay can be described thus: qHTS of pediatric cancer cell lines to identify multiple opportunities for drug repurposing: Primary screen for NB1643 cells (AID 1347099). Further: nearly all actives have a fitted effect of over 50% in size. Conditions: NB1643 neuroblastoma viability, CellTiter-Glo luminescence, 48 h; series mostly up to 46 µM. An excerpt: Drug repurposing or repositioning has been offered as a strategy for drug development in oncology programs. This approach has special potential for childhood cancers and other rare or orphan diseases, where the expected return on new drug development has been a disincentive to pharmaceuticals. […] In this project we exploit the poly-pharmacology of drugs to discover new indications via phenotypic screening of a panel of 19 well-characterized cell lines derived from solid tumors seen in children and adolescents. The goal is to identify approved drugs with previously unrecognized anticancer properties that has the potential to reveal new mechanisms and biological processes involved in carcinogenesis or drug resistance. We employed a titration-based paradigm (quantitative high-throughput screening or qHTS), where all compounds were tested at multiple concentrations for their effect on cell viability. Concentration-response curves (CRCs) were derived directly from the primary screen, and both potency and efficacy values were used to identify compounds with robust bioactivity profiles. We screened the NIH Chemical Genomics Center (NCGC) Pharmaceutical Collection (NPC) and Mechanism Interrogation Plate (MIPE) small molecule collections of approved and investigational compounds against these cell lines; and measured metabolically active cells after 48 hours of compound treatment as a proxy for cell viability. […] Assay Submitter: Nathalia J. Martinez, National Center for Advancing Translational Sciences, National Institutes of Health, Rockville, MD, USA; email: natalia.martinez@nih.gov Shen, M et al. Quantitative high-throughput phenotypic screening of pediatric cancer cell lines identifies multiple opportunities for drug repurposing. Oncotarget 2017 Dec 19;9(4):4758-4772. PMID 29435139.
The cells were obtained from University of North Carolina (UNC), Pediatric Preclinical Testing Program (PPT), and Coriell Institute (CI). qHTS cell viability assay: Cells were assayed in growth media at a density of 500-1,000 cells/well. Five microliters of cells were dispensed into 1,536-well, white, solid-bottom, TC-treated plates (Greiner Bio One) using a multidrop dispenser and incubated at 37 degrees C, 5% CO2, under a humidified atmosphere for 5 hours. Twenty-three nanoliters of compounds and controls (neutral control DMSO or positive control bortezomib at final concentration of 2.3 µM) were subsequently transferred by Kalypsys pintool. For primary screens, the MIPE collection was tested at 11-point dilutions (final concentrations range from 0.78 nM to 46 µM) and the NPC collection at 8-point dilutions (final concentrations range from 0.59 nM to 46 µM). Compounds tested in follow-up screens were assayed at 11-point dilutions. Cells were incubated for 48 hours, followed by addition of 3 µL of CellTiter-Glo (Promega). After a 15 min incubation at room temperature, samples were analyzed for luminescence intensity using a ViewLux High-throughput CCD imager equipped with clear filters.
Turning to `NC(N)=NC(N)=NCCc1ccccc1`, the Potency result is “inactive”.

Turning to `CCOCC(O)COc1ccc(NC(=O)CC[S+](C)C)cc1` (stereo not given), the Potency result is “inactive”.

Regarding `Cc1noc(NS(=O)(=O)c2ccc(N)cc2)c1C`, the Potency entry was “inactive”.

Take `CO[C@@H]1[C@@H](OC(N)=O)[C@@H](O)[C@H](Oc2ccc3c(O)c(NC(=O)c4ccc(O)c(CC=C(C)C)c4)c(=O)oc3c2C)OC1(C)C`: the Potency entry was “inactive”.

Take `O=C(O)CSCC(=O)NC1CCSC1=O` (stereo not given): the Potency result was “inactive”.

As to `CC(=O)[C@H]1CC[C@H]2[C@@H]3CCC4=CC(=O)CC[C@]4(C)[C@H]3CC[C@]12C`, the Potency is 2.96 µM (active).

Consider `COc1ncnc(NS(=O)(=O)c2ccc(N)cc2)c1OC`, for which the Potency entry is “inactive”.

Regarding `CC(N)C12CC3CC(CC(C3)C1)C2` (stereo not given), the Potency entry was “inactive”.

In the case of `NCCCC(O)(P(=O)(O)O)P(=O)(O)O`, the Potency result is “inactive”.

On to `CC1=CC(=O)c2ccccc2C1=O`, for which the Potency is 16.6 µM (active).

For the compound `CCN(CC)CCn1c(=O)c(Cc2ccc(OC)cc2)nc2ccccc21`, the Potency result is “inactive”.

For the compound `O=C(O)C1CCCN(CCC=C(c2ccccc2)c2ccccc2)C1` (stereo not given), the Potency result was “inactive”.

On to `Cc1c(-c2ccc(O)cc2)n(Cc2ccc(OCCN3CCCCCC3)cc2)c2ccc(O)cc12`, for which the Potency entry is “inactive”.

With `CCN1CCCC1CNC(=O)c1cc(S(N)(=O)=O)ccc1OC` (stereo not given), the Potency entry was “inactive”.

Turning to `Cn1c(=O)c2c(ncn2CC(O)CO)n(C)c1=O` (stereo not given), the Potency entry is “inactive”.

Take `NC(=O)N1c2ccccc2CC(=O)c2ccccc21`: the Potency result is “inactive”.

As for `CNS(=O)(=O)Cc1ccc2[nH]cc(CCN(C)C)c2c1`, the Potency result was “inactive”.

On to `Oc1c(Cl)cc(Cl)c2cccnc12`, for which the Potency is 2.66 µM (active) and 6.62 µM (active).

As to `Cc1oc(=O)oc1CN1CCN(c2cc3c(cc2F)c(=O)c(C(=O)O)c2n3C(C)S2)CC1` (stereo not given), the Potency result was “inactive”.

Regarding `CCCCCCNC(=O)n1cc(F)c(=O)[nH]c1=O`, the Potency was 5.9 µM (active).

On to `CC(=O)CC(c1ccccc1)c1c(O)c2ccccc2oc1=O` (stereo not given), for which the Potency result is “inactive”.

Turning to `CO[C@@]12[C@H](COC(N)=O)C3=C(C(=O)C(C)=C(N)C3=O)N1C[C@@H]1N[C@@H]12`, the Potency was 1.33 µM (active).

Turning to `Nc1[nH]c(=O)ncc1F`, the Potency result was “inactive”.

In the case of `Nc1nc(F)nc2c1ncn2[C@@H]1O[C@H](CO)[C@@H](O)[C@@H]1O`, the Potency was 0.372 µM (active).

For `O=NN(CCCl)C(=O)NC1CCCCC1`, the Potency result was “inactive”.

As for `COc1cc2nc(N3CCCN(C)CC3)nc(NC3CCN(Cc4ccccc4)CC3)c2cc1OC`, the Potency is 9.35 µM (active).

With `CCOc1cc(N)c(Cl)cc1C(=O)NCC1CN(Cc2ccc(F)cc2)CCO1` (stereo not given), the Potency entry is “inactive”.

Regarding `Cc1ncc([N+](=O)[O-])n1CCO`, the Potency result is “inactive”.

Turning to `Cn1nnc2c(C(N)=O)ncn2c1=O`, the Potency result was “inactive”.

Turning to `COc1cc(NS(=O)(=O)c2ccc(N)cc2)nc(OC)n1`, the Potency entry was “inactive”.

As for `CCc1c2c(nc3ccc(OC(=O)N4CCC(N5CCCCC5)CC4)cc13)-c1cc3c(c(=O)n1C2)COC(=O)[C@]3(O)CC`, the Potency was 841 nM (active) and 1.66 µM (active).

On to `CC(C)(Sc1cc(C(C)(C)C)c(O)c(C(C)(C)C)c1)Sc1cc(C(C)(C)C)c(O)c(C(C)(C)C)c1`, for which the Potency entry was “inactive”.

As to `CCCCc1oc2ccc(NS(C)(=O)=O)cc2c1C(=O)c1ccc(OCCCN(CCCC)CCCC)cc1`, the Potency was 18.7 µM (active).

Consider `OCc1ccc(-c2nn(Cc3ccccc3)c3ccccc23)o1`, for which the Potency entry was “inactive”.

In the case of `Cc1ccnc2c1NC(=O)c1cccnc1N2C1CC1`, the Potency result was “inactive”.

In the case of `O=C(O)CCn1c2c(c3ccccc31)C[C@H](NS(=O)(=O)c1ccc(F)cc1)CC2`, the Potency entry was “inactive”.

With `N=C(N)c1ccc(OCCCCCOc2ccc(C(=N)N)cc2)cc1`, the Potency was 20.9 µM (active).

Turning to `CCn1cc(C(=O)O)c(=O)c2cc(F)c(N3CCN(C)CC3)cc21`, the Potency entry is “inactive”.

As for `CCN(C)C(=O)Oc1cccc([C@H](C)N(C)C)c1`, the Potency entry is “inactive”.

As for `CC(C)(C)C(=O)OCOP(=O)(COCCn1cnc2c(N)ncnc21)OCOC(=O)C(C)(C)C`, the Potency is 11.9 µM (active) and 18.7 µM (active).
